According to PubChem BioAssay AID686978 (National Center for Advancing Translational Sciences (NCATS), 2013):
The campaign covered roughly 420,000 compounds. About 64,000 (15%) were called active. Roughly 27% stayed inconclusive and do not appear here. These entries were drawn from the full list. Values without a mark were called inactive. The call rests on the fitted dose curve; in most records, active means well fitted inhibition curve with a large enough effect; inconclusive means small, poorly fitted or top-dose-only effect; inactive means flat fitted curve, though single readings scatter.

experiment: qHTS for Inhibitors of human tyrosyl-DNA phosphodiesterase 1 (TDP1): qHTS in cells in absence of CPT; settings: DT40 Tdp1-/- hTDP1 cells, no CPT, ATP luminescence, 48 h; activity change, negative = growth inhibition: at 46.2 µM (top of the series); further: nearly all actives have a fitted effect of over 55% in size
In short: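 Readout: luminescence from CellTiter-Glo after 30 min in the dark at RT. Cells: DT40 Tdp1-/- with stable hTDP1, 400/well. Exposure: compounds alone, ≥48 hr, 37 °C.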
On the % scale 0 is the no-effect control and ±100 the full control effect; potency means the concentration at half of the fitted maximal effect.

SMILES	activity change, negative = growth inhibition [%]	Potency
Cc1nc(C(F)(F)F)ccc1C(=O)N1CCC1(C)C(=O)NS(=O)(=O)c1ccccc1 (stereo not drawn)	-4.76	–
Cc1sc2nc(COC(=O)C(NC(=O)c3ccc(Cl)cc3Cl)C(C)C)[nH]c(=O)c2c1C (stereo not drawn)	-16.1	–
Cc1ccc(C2=Nc3c(ccc4ccccc34)C(c3ccncc3)=NN2)cc1	–	11.6 µM (active)
Cn1ccsc1=NC(=O)c1cc(S(=O)(=O)N2CCOCC2)ccc1Cl	1.11	–
COc1ccccc1CNC(=O)COc1ccc(C)nc1[N+](=O)[O-]	0.843	–
Cc1ccc(N2C(=O)CC(NCc3ccc4c(c3)OCO4)C2=O)cc1Cl (stereo not drawn)	-4.98	–
O=C(CSc1nc2c(cnn2-c2ccc(F)cc2)c(=O)[nH]1)N1CCCCCC1	-16.2	–
CCc1ccccc1N(C)C(=O)C1CCCN(c2ncnc3onc(-c4ccc(F)cc4)c23)C1 (stereo not drawn)	–	11.6 µM (active)
CCC1Sc2ccc(S(=O)(=O)CCC(=O)NCc3cccs3)cc2NC1=O (stereo not drawn)	–	14.6 µM (active)
O=C(N/N=C/c1ccc(O)c(O)c1)C1c2ccccc2Oc2ccccc21	–	25.9 µM (active)
O=C(O)c1ccccc1OCc1ccccc1Cl	0.336	–
Nc1ccc(OCC(O)C[n+]2ccc(CCS(=O)(=O)[O-])cc2)cc1 (stereo not drawn)	-3.67	–
Cc1ccc(-n2c(SCC(=O)N3CCC(C(=O)O)CC3)nc3ccccc3c2=O)cc1C	-17.9	–
N#Cc1ccc(/C=C2\CCn3c2nc2cc(C(=O)O)ccc2c3=O)cc1	-11.7	–
COc1cc(CNc2ncn[nH]2)ccc1OCc1ccccc1C	-14.2	–
CCC(=O)Nc1ccc2nc(C)n(Cc3ccccc3Cl)c(=O)c2c1	-24.9	–
O=C(c1cccc(-n2cccc2)c1)N1CCN(S(=O)(=O)c2ccc(F)cc2)CC1	4.26	–
CCN(CC)C(=O)C1CCC(C)(C(=O)O)C1(C)C (stereo not drawn)	-3.85	–
COC(=O)c1ccc(C2NC(=O)NC(C)=C2C(=O)N(C)C)cc1 (stereo not drawn)	-2.25	–
O=S(=O)(NCc1ccccn1)c1ccc(F)cc1	-2.5	–
COc1ccc(NC(=O)C2=CC(c3ccc(OC)c(OC)c3)=NS(=O)(=O)N2C)cc1	–	23.1 µM (active)
CSc1ncc(Cl)c(C(=O)Nc2ccc(S(=O)(=O)N3CCCC(C)C3)cc2)n1 (stereo not drawn)	–	14.6 µM (active)
O=C(c1ccc2c(c1)N(Cc1ccccc1F)C(=O)c1ccccc1S2(=O)=O)N1CCOCC1	-16.3	–
CCOC(=O)CCCNC(=O)CN1C(=O)NC(CCc2ccccc2)C1=O (stereo not drawn)	1.07	–
Cn1c(=O)[nH]c(=O)c2c1nc(N1CCN(C(c3ccccc3)c3ccccc3)CC1)n2CCO	–	16.4 µM (active)
CN(C)c1nc(N)nc(CSc2ccccn2)n1	0.12	–

SMILES	activity change, negative = growth inhibition [%]	Potency
O=C(O)COc1nsnc1N1CCOCC1	-2.57	–
O=C(NCc1nnc(SCC(=O)N2CCC(Cc3ccccc3)CC2)o1)c1ccco1	-3.4	–
Cc1cccn2c(=O)c3cc(C(=O)NCCN4CCOCC4)c(=N)n(Cc4cccnc4)c3nc12	–	8.2 µM (active)
CC(C)Oc1ccc(C(=O)NCC(=O)Nc2ccc3c(c2)CCC3)cc1	-11.2	–
COc1ccc(CN2C[C@H]3CON(C)[C@H]3C[C@H]2c2ccc(-c3cccc(F)c3)cc2)cc1	–	16.4 µM (active)
COc1ccc(-n2c(C)nn(CC3CC3)c2=O)cc1	10.3	–
O=C(O)C(O)[C@@](O)(Cc1ccc(O)cc1)C(=O)O (stereo partly drawn)	-5.46	–
CCCOc1ccc(Cn2c(O)cc(=O)[nH]c2=O)cc1	2.12	–
Clc1ccc(C(Cn2ccnc2)OCc2ccsc2Cl)c(Cl)c1 (stereo not drawn)	–	16.8 µM (active)
COc1ccc(C/C(C)=N/NC(=O)c2ccncc2)cc1	10.6	–
Cc1ccccc1S(=O)(=O)Cc1ccc(C(=O)NCCN2CCCCC2C)o1 (stereo not drawn)	-13.1	–
COc1ccc(Oc2coc3cc(OC(=O)c4cncc(Br)c4)ccc3c2=O)cc1	-27.9	–
CCOC(=O)c1cnc(COc2ccccc2Cl)[nH]c1=O	-9.74	–
S=C(Nc1ccc(Br)cc1Cl)NC1CCN(Cc2ccccc2)CC1	–	7.31 µM (active)
COC(=O)[C@@H](NC(=O)Nc1cc(Cl)ccc1C)C(C)C	-2.95	–
COCCCNC(=O)CCc1nc2cccnc2n1Cc1ccc(OC)cc1	-4.33	–
CC(=NC1CCN(Cc2ccccc2)CC1)c1c(O)[nH]c(=O)[nH]c1=O	2.49	–
Cc1ccn(CC(=O)NC2CCCN(Cc3ccccc3F)C2)n1 (stereo not drawn)	-0.51	–
O=C(COC(=O)CNC(=O)C1CCCCC1)NCc1ccccc1	-19.7	–
Cc1cc(Cl)ccc1N1C(=O)CC(SCCC(=O)O)C1=O (stereo not drawn)	-7.11	–
CCOC1=C2CN(S(=O)(=O)c3ccc(C)cc3)[C@H](c3cccs3)C[C@H]2[C@H]2C(=O)N(c3ccccc3)C(=O)[C@H]2C1	-26.4	–
O=C1C2C3C=CC(C4CC34)C2C(=O)N1/N=C/c1ccc(-c2ccccc2[N+](=O)[O-])o1 (stereo not drawn)	–	18.4 µM (active)
CC(=O)c1ccc(NC(=O)CCc2nnc3ccc(NCc4ccco4)nn23)cc1	-26.2	–
Cc1ccnc(NS(=O)(=O)c2ccc(NC(=O)c3ccc(S(=O)(=O)N(C)C)cc3)cc2)n1	-2.78	–
O=S(=O)(NCCSc1ccccn1)c1ccc(Cl)cc1	-8.5	–
O=C(NC(=S)Nc1ccc(Br)cc1F)C1CCCCC1	-23.3	–

SMILES	activity change, negative = growth inhibition [%]	Potency
O=C(CSc1nccc(=O)[nH]1)Nc1ccc(N2CCOCC2)c(Cl)c1	-14.9	–
NS(=O)(=O)c1ccc(NC(=S)N2CCCC2)cc1	17.6	–
Cc1ccc(C(=O)Cn2cccn2)cc1	-9.49	–
CC(C)CCN1CCC(C)(NC(=O)c2ccccc2)C1=O (stereo not drawn)	-16.2	–
CCOc1ccc(N=C2NC(=O)S/C2=C\c2ccc(O)cc2)cc1	-2.77	–
O=C(NC1CCCC1)C(c1ccc(Cl)cc1)N(C(=O)c1csnn1)C1CC1 (stereo not drawn)	-8.07	–
CCCCOc1ccc(NC(=O)c2cc3c(n(-c4ccc(Cl)cc4)c2=O)CCCC3=O)cc1	16.6	–
OC(COCCC12CC3CC(CC(C3)C1)C2)CN1CCCCC1 (stereo not drawn)	–	16.4 µM (active)
Cc1noc(C)c1-c1nc(CSc2ccc(Cl)cc2)no1	-21.8	–
CN1CCN(C(=O)/C(=C\c2ccc3c(c2)OCO3)NC(=O)c2cccs2)CC1	-3.25	–
CCN1CCN(C(=O)C2(NC(=O)Nc3cccc(F)c3)CCCCC2)CC1	-18.3	–
O=S(=O)(/C=C/c1ccccc1)N1CCNCC1	-15.3	–
CN(C)c1ccc(CSc2ccccc2)cc1	-5.38	–
CN[C@@H]1[C@H](O[C@H]2[C@H](O[C@H]3[C@H](O)[C@@H](O)[C@H](N=C(N)N)[C@@H](O)[C@@H]3N=C(N)N)O[C@@H](C)[C@]2(O)CO)O[C@@H](CO)[C@H](O)[C@H]1O	-5.68	–
COc1cccc(/C=N/NC(=O)CNC(=O)c2ccc(S(=O)(=O)N3CCOCC3)cc2)c1OC	-23.8	–
CCCCc1nc(NCCN)c(C#N)c2c1CSC(C)(C)C2	–	20.6 µM (active)
CCOC(=O)C1=C(c2ccccc2)NC(=O)NC1c1cc(OCC)c(O)c([N+](=O)[O-])c1 (stereo not drawn)	-13.7	–
Cc1cc(NC(=O)CSCc2nc(-c3cccc(Cl)c3)oc2C)no1	3.73	–
Nc1ccn(C2CC(O)C(CO)O2)c(=O)n1 (stereo not drawn)	-4.34	–
COc1cccc(C(=O)c2cc3ccc(O)cc3oc2=O)c1	-21.7	–
O=C(Nc1ccc(Br)cn1)c1ccc([N+](=O)[O-])cc1Cl	-27.6	–
CC1(C(=O)NS(=O)(=O)c2ccc(C#N)cc2)CCN1C(=O)CC1CCCC1 (stereo not drawn)	11.1	–
Cc1sc2c(c1C)c(=O)n(-c1ccccc1)c1nncn21	-26.5	–
CCSc1ccccc1C(=O)NCc1ccc(OC)cc1	-8.91	–
COc1ccccc1OCCNC(=O)C(CCSC)NC(=O)COc1ccccc1 (stereo not drawn)	12.3	–
O=C(O)c1ccccc1CSc1nc2ccccc2s1	-19.5	–

SMILES	activity change, negative = growth inhibition [%]	Potency
CC(C)(C)C(=O)NCCCNc1ccc([N+](=O)[O-])cc1	-0.828	–
O=C(c1cc(-c2ccc(Cl)s2)nc2ccccc12)N1CCOCC1	-23.9	–
Cc1ccc(OCC(=O)N2CCN(S(=O)(=O)c3ccc(Cl)s3)CC2)cc1C	-26.5	–
O=C(O)C1CCCN1S(=O)(=O)c1ccc2c(c1)CCC2 (stereo not drawn)	-7.3	–
CC(C)NC(=O)N1CCC2(CC1)CCN(C(=O)c1cccn1C)CC2	-14.2	–
CCCCCCn1cc(C(=O)O)c(=O)c2cc(F)c(N3CCCCC3)cc21	1.32	–
Cc1ccccc1CNC(=O)CCC(=O)N1Cc2ccccc2Oc2ncccc21	-21.1	–
O=C(NCc1ccco1)/C(=C/c1cccc([N+](=O)[O-])c1)NC(=O)c1ccco1	-7.01	–
CCCCNC(=O)CSc1nnc(-c2ccco2)n1C	-13.5	–
CCc1ccc(NC(=O)CN2C(=O)CCSc3ccc(S(=O)(=O)N4CCCC4)cc32)cc1	-15.4	–
CN1C(C(=O)NCC2CC2)CC2Cn3c(nc4ccccc43)C21 (stereo not drawn)	-5.86	–
CCOC(=O)C1CCN(C(=O)CN2C(=O)NC(C)(c3ccc4cc(OC)ccc4c3)C2=O)CC1 (stereo not drawn)	–	10.3 µM (active)
O=C(Nc1ccc(S(=O)(=O)N2CCOCC2)cc1)c1ccc2ncsc2c1	2.34	–
Cc1ccc(-c2nn(-c3ccccc3)cc2C(=O)NC2CCC(O)CC2)cc1 (stereo not drawn)	-23.4	–
O=C1OC(c2ccc(Cl)cc2)=N/C1=C\c1cccnc1	–	16.4 µM (active)
COc1cc2c(=O)n(C)c3ccccc3c2cc1OC	–	11.6 µM (active)
COCCN(C(=O)COC(=O)Cc1cccc(OC)c1)c1c(N)n(Cc2ccccc2)c(=O)[nH]c1=O	16.1	–
O=C(NCCCO)C(=O)Nc1c2c(nn1-c1ccc(F)cc1)CSC2	-5.47	–
COc1ccc(-c2n[nH]c3c2CN(C(=O)c2ccc(F)cc2)CC3)cc1	-17.6	–
Cc1ccc(C(=O)NC(C)C(c2cccs2)N2CCOCC2)cc1C (stereo not drawn)	–	18.4 µM (active)
CC(C)Cn1c(N)c(C(=O)NCc2cccs2)c2nc3ccccc3nc21	–	20.6 µM (active)
CCCn1c2ccccc2c2cnn(CC(=O)NCCCN3CCCCC3CC)c(=O)c21 (stereo not drawn)	-69.4	–
CCc1ccc(S(=O)(=O)c2nnn3c2nc(NCc2ccccc2OC)c2cc(Cl)ccc23)cc1	-12.5	–
CCc1ccc(NC(=O)CS(=O)CC(=O)N2CCN(c3ccccc3F)CC2)cc1 (stereo not drawn)	-0.775	–
COc1cc(CN2CCNC(=O)C2CC(=O)NCCc2ncccc2C)cc(OC)c1 (stereo not drawn)	-16	–
